Our source for the inhibition values is PubChem BioAssay.

Test [1] has as its system transactivating tegument protein VP16 (Human herpesvirus 1). The test can be described thus: compounds suppressing VP16-driven luciferase signal – cell-based, luminescence, single concentration, counter-screen for SRC2 inhibitor project (AID 652007). Particulars: cell-based VP16 transactivation luciferase reporter, at 8.9 µM, active compounds read high. A general note: A counterscreen serves to expose hits that act by an unwanted route or on another target.

Test [2] addresses Nuclear receptor coactivator 2 (Homo sapiens) (UniProt Q15596). In words: inhibition of GAL4-SRC2 driven luciferase expression – cell-based, luminescence, HEK293, triplicate, confirmation (AID 652008;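 active = mean inhibition above 46.5%, the solvent-only control mean plus 3 SD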;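 also: 0% = DMSO-treated cells and 100% = Gossypol at 36 µM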). Particulars: HEK293 GAL4-SRC2 luciferase reporter, at 8.9 µM, active compounds read high. In general terms: In a reporter assay the amount or activity of a reporter protein is the signal.

Each structure is given as a SMILES string. The source made the active and inactive calls. Rule as the data show it, unless noted: active = inhibition above about 36%; inactive = the rest.

Nuclear receptor coactivator 2 (Homo sapiens), sequence (Q15596 whole entry, looked up, the tested form may be a part): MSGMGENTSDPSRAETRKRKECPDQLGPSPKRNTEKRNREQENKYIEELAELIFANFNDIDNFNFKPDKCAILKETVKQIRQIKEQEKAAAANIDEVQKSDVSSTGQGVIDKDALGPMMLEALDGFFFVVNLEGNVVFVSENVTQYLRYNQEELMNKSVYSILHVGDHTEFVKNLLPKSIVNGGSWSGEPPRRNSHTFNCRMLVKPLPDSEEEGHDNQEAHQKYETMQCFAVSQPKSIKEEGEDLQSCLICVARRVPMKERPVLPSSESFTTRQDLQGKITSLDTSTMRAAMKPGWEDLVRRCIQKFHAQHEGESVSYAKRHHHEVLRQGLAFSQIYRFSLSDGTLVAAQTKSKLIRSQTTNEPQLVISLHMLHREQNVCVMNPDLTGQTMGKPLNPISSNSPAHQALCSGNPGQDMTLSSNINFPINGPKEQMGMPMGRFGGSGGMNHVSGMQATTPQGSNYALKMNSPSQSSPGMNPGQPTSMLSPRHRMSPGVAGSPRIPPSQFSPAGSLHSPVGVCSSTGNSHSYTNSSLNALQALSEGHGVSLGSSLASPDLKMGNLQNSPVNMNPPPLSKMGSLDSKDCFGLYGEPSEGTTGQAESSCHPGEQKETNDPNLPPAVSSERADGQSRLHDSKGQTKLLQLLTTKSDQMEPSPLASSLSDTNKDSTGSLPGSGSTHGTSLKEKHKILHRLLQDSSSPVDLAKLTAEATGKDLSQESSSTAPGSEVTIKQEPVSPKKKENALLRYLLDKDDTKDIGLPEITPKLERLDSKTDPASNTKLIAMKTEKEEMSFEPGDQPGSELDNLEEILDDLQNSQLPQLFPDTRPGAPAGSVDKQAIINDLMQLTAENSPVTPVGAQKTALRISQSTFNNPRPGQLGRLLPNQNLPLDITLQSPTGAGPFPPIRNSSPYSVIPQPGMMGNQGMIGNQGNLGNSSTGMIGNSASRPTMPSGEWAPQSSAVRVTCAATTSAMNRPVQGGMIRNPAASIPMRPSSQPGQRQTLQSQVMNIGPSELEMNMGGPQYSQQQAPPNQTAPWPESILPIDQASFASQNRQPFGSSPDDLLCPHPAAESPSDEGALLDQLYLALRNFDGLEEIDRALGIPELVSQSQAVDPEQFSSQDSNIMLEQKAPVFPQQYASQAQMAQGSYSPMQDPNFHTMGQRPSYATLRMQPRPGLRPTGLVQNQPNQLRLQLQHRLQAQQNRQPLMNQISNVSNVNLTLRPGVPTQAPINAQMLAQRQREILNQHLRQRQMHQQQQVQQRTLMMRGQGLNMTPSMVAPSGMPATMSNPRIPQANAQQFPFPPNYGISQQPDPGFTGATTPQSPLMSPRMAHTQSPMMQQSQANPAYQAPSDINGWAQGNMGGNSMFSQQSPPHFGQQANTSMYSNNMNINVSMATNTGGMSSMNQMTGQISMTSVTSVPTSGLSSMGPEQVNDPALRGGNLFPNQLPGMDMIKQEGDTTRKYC

Regarding `O=C(Nc1ccncc1)c1c(Cl)cccc1Cl`, the figures for the inhibition in test [1] and in test [2] were -4.71% (inactive) and 12.5% (inactive), respectively.

For `CCOc1ccc(-c2cc(CCCC(=O)NCCCOC)no2)cc1`, the figures for the inhibition in test [1] and in test [2] were 38.5% (active) and 52% (active), respectively.

Take `O=C(NCCc1ccccc1)C(c1cccs1)N(C(=O)CCl)c1ccc(Cl)cc1` (configuration not stated): the inhibition (usually the change of the read-out against control, counted positive when it falls) was 22.9% (inactive) in test [1] and 52.8% (active) in test [2].

Turning to `COc1ccc2nc(-c3ccc(N)cc3)[nH]c2c1`, the inhibition in test [1] was -62.2% (inactive); in test [2] it was 49.5% (active).

Regarding `O=C(N/N=C/c1ccc(O)cc1)c1[nH]c2ccc(Br)cc2c1-c1ccccc1`, the inhibition was -15.2% (inactive) in test [1] and -7.94% (inactive) in test [2].

Take `COC(=O)c1ccc2c(=O)[nH]c(COC(=O)c3[nH]c(C)c(C(C)=O)c3C)nc2c1`: the inhibition in test [1] was -18.3% (inactive); in test [2], 12.3% (inactive).

With `CCc1cc(CNC(=O)c2ccc3nc(Cc4ccc(OC)c(OC)c4)oc3c2)on1`, the inhibition in test [1] was 9.61% (inactive); in test [2], 26.6% (inactive).

For the compound `COc1ccc(CCNc2nnc(Sc3nnnn3-c3ccccc3)s2)cc1OC`, the inhibition is 5.42% (inactive) in test [1] and 20.1% (inactive) in test [2].

Regarding `O=C(CCl)Nc1cccc(S(=O)(=O)NC2=NCCC2)c1`, the inhibition was 76.2% (active) in test [1] and 38.1% (inactive) in test [2].

With `CN(c1ccccc1)S(=O)(=O)c1ccc(C(=O)NCc2ccccc2CN2CCCC2)cc1`, the figures for the inhibition in test [1] and in test [2] were -19.8% (inactive) and -25.8% (inactive), respectively.

As to `CC(=O)c1cc2c(cc1NC(=O)c1ccc(-n3nc(C)cc3C)cc1)OCO2`, the inhibition is -6.86% (inactive) in test [1] and -7.82% (inactive) in test [2].

As for `CCN(C(=O)C1CCCN(c2nnc(-n3cccc3)s2)C1)c1ccccc1C` (configuration not stated), the results for the inhibition in test [1] and in test [2] were 11.5% (inactive) and 16.4% (inactive), respectively.

On to `O=C(CCCN1C(=O)/C(=C/c2ccccc2Cl)SC1=S)NNC(=O)c1ccccc1`, for which the values for the inhibition in test [1] and in test [2] were 61.2% (active) and 73% (active), respectively.

As to `COCCNC(=O)CN(C(=O)c1ccc(N2CCCC2)nc1)c1ccc(F)c(Cl)c1`, the inhibition in test [1] is -5.77% (inactive); in test [2], -19.2% (inactive).

Take `COc1ccc(CN2C[C@H](Cc3ccccc3)[C@@H](CC(=O)Nc3ccccc3)C2=O)cc1`: the inhibition is -10.9% (inactive) in test [1] and 1.81% (inactive) in test [2].

Consider `Cc1ccc(S(=O)(=O)CC(=O)N(CCCN(C)C)c2nc3ccc(C)cc3s2)cc1`, for which the inhibition in test [1] is -1.57% (inactive); in test [2] it was 15.1% (inactive).

For the compound `O=S(=O)(c1ccc(NC(=S)NCc2ccco2)cc1)N1CCCCC1`, the inhibition in test [1] is -14.6% (inactive); in test [2], 4.68% (inactive).

For the compound `COc1cc(F)ccc1-c1csc(C(O)c2ccc(F)c(F)c2)n1` (configuration not stated), the inhibition in test [1] is -3.93% (inactive); in test [2], 10.6% (inactive).

For `COc1ccc(Cl)cc1C(=O)Nc1nc2ccccc2[nH]1`, the inhibition in test [1] is -42.5% (inactive); in test [2], 10.7% (inactive).

Regarding `Nc1nonc1C(=O)NCCNCc1cc(Br)ccc1OCc1ccc(F)cc1`, the inhibition in test [1] is 1.07% (inactive); in test [2] it was 1.86% (inactive).

On to `COc1ccc2ccc(O)c(CN3CCN(S(=O)(=O)c4cccc(C(F)(F)F)c4)CC3)c2c1`, for which the inhibition is 6.66% (inactive) in test [1] and -14% (inactive) in test [2].

For `Cc1ccccc1CS(=O)(=O)c1ccc(C(=O)N2CCOCC2)cc1[N+](=O)[O-]`, the inhibition in test [1] was 14.6% (inactive); in test [2] it was 24.6% (inactive).

On to `O=S(=O)(Cc1ccccc1Cl)NCCc1ccc(F)cc1`, for which the inhibition in test [1] was -11.3% (inactive); in test [2], -1.95% (inactive).

Regarding `Cc1cc2nc(Sc3c([N+](=O)[O-])nc(C)n3Cc3ccccc3)[nH]c2cc1C`, the figures for the inhibition in test [1] and in test [2] were 5.05% (inactive) and 30.7% (inactive), respectively.

With `O=C(Nc1ncc([N+](=O)[O-])s1)c1ccc2c(c1)OCO2`, the results for the inhibition in test [1] and in test [2] were -5.69% (inactive) and 37.6% (inactive), respectively.

As to `COC(=O)c1cc(=O)n(-c2ccccc2)c(=Nc2ccccc2)s1`, the inhibition in test [1] was 8.44% (inactive); in test [2], 24.4% (inactive).

Take `CN=C1CC(SC)=C1c1ccc(C)cc1`: the inhibition was -10.3% (inactive) in test [1] and 1.69% (inactive) in test [2].

`COc1ccc(NC(=O)Cc2nnc(SCC(=O)Nc3ccc(F)cc3)n2C)cc1`: the values for the inhibition in test [1] and in test [2] were -17.1% (inactive) and -24% (inactive), respectively.

On to `COc1ccc(CN2C[C@H](COCc3ccccc3)Oc3cccc(N4CCCC4)c3S2(=O)=O)cc1`, for which the inhibition is -11% (inactive) in test [1] and -6.23% (inactive) in test [2].

`Cc1ccc2c(c1)N(C(C)C(=O)NCc1ccc3c(c1)OCO3)C(=O)CO2` (configuration not stated): the inhibition was -10.5% (inactive) in test [1] and -19.4% (inactive) in test [2].

For the compound `CC(C)(C)n1nc2c(c1NC(=O)c1cc([N+](=O)[O-])ccc1Cl)CS(=O)(=O)C2`, the inhibition is 25.2% (inactive) in test [1] and 47.5% (active) in test [2].

Take `Cc1ccc(CS(=O)(=O)c2ncc(Cl)c(C(=O)Nc3ccc(OC(F)F)cc3)n2)cc1`: the inhibition was 76.9% (active) in test [1] and 28.9% (inactive) in test [2].

For the compound `COc1cc(NC(=O)CSc2nnc3c(C)cc4cc(C)cc(C)c4n23)c(C(=O)O)cc1OC`, the inhibition in test [1] is -9.86% (inactive); in test [2], -11.4% (inactive).

In the case of `C=CC[C@]12CC=CC(=O)[C@@]1(O)O[C@H](c1ccc(OC)c(OC)c1)[C@H]2C`, the values for the inhibition in test [1] and in test [2] were 22.7% (inactive) and 32% (inactive), respectively.

Turning to `Cc1ccc(N(C(=O)c2ccc3c(c2)OCO3)C2C=CS(=O)(=O)C2)cc1C` (configuration not stated), the results for the inhibition in test [1] and in test [2] were 0.8% (inactive) and -17.6% (inactive), respectively.

For the compound `Cc1ccc(N(C)C(=O)c2cc(S(=O)(=O)N3CCCCC3)c[nH]2)cc1`, the inhibition was 1.11% (inactive) in test [1] and 15.4% (inactive) in test [2].
